Results published in PubChem BioAssay (NCATS).
Records with an inconclusive call do not appear. A number with no mark means an inactive call. The source made the active and inactive calls. Calls follow the shape of the full dose curve.

What follows are compounds tested against Peroxisome proliferator-activated receptor delta (Homo sapiens) (UniProt Q03181) (assay: qHTS assay for small molecule agonists of peroxisome proliferator-activated receptor delta signaling (AID 588534;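 also: 0% = DMSO basal wells and 100% = positive control agonist at 10 µM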)). Conditions: HEK293T PPARdelta-UAS-bla, beta-lactamase ratio, 18 h; series mostly up to 76.7 µM; activation: at the top concentration.
Sequence of Peroxisome proliferator-activated receptor delta (Homo sapiens) (Q03181 whole entry, looked up): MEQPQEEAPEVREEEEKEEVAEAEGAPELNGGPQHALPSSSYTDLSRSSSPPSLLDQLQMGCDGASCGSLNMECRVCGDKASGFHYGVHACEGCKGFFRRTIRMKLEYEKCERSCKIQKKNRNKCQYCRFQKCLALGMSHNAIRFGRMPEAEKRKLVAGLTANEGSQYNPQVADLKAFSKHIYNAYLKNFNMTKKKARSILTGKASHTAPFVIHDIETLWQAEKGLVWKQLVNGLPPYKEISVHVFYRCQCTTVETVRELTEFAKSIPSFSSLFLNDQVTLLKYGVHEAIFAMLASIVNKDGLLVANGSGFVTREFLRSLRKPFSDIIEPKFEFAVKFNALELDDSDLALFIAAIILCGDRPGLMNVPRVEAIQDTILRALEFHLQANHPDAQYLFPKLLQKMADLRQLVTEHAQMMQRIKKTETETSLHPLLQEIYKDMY
From the text: NIH Chemical Genomics Center [NCGC] U.S. Environmental Protection Agency [EPA] National Institutes of Environmental Health Sciences [NIEHS] National Toxicology Program [NTP] NCGC Assay Overview The Peroxisome proliferator-activated receptors (PPARs) are lipid-activated transcription factors of the nuclear receptor superfamily with three distinct subtypes namely PPAR alpha, PPAR delta (also called PPAR beta) and PPAR gamma. All these subtypes heterodimerizes with Retinoid X receptor (RXR) and have different physiological functions. […] This role of PPAR delta implicates the potential use of its ligands in the treatment of metabolic disorders.
Compounds were screened in a titration series in 1536-well format. […] Concentration-response titration points for each compound were fitted to the Hill equation yielding concentrations of half-maximal stimulation (EC50) and maximal response (efficacy) values. qHTS protocol for PPAR-delta beta-lactamase assay in agonist mode [Step] [Parameter] [Value] [Description] 1. Reagent; 6 uL; 4000 cells/well 2. Incubation; 37 C for 5 hrs 3. Compounds; 23 nL; 0.59 nM to 92 uM 4. […] Incubation; 37 C for 18 hrs 6. Detection reagent; 1 uL of CCF4-dye 7. Incubation; RT for 2 hrs 8. Detection; Fluorescence; Envision plate reader

Structure (SMILES) | outcome | activation
c1ccc2sc(SSc3nc4ccccc4s3)nc2c1 | inactive | –
CC(=O)Nc1ccccc1 | – | 5.62%
CC(C)NC(C)C | – | -1.21%
Cn1c(=O)c2[nH]cnc2n(C)c1=O | – | 5.3%
NC(=O)c1cnccn1 | – | 12.3%
NCCc1ccc(O)cc1 | – | -1.63%
O=C(OOC(=O)c1ccccc1)c1ccccc1 | – | -0.786%
COc1cc(C=O)ccc1O | inactive | –
O=c1[nH]cnc2[nH]ncc12 | – | 12.3%
CCOP(=S)(OCC)Oc1ccc2c(C)c(Cl)c(=O)oc2c1 | – | -10.2%
O=C(O)c1cc(O)c(O)c(O)c1 | – | 10.6%
COc1ccc(C(=O)c2ccccc2)c(O)c1 | inactive | –
O=C(c1ccccc1)C(O)c1ccccc1 (stereo not given) | inactive | –
Oc1ccccc1 | inactive | –
CC(C)(Oc1ccc(Cl)cc1)C(=O)O | – | 2.33%
CCCCCCCCCCCCCCCC(=O)OC(C)C | – | -1.12%
CC1CC(OC(=O)c2ccccc2O)CC(C)(C)C1 (stereo not given) | – | 10.4%
CCCC(O)C(CC)CO (stereo not given) | – | -4.07%
COc1cc(OC)c(C(=O)CCCN2CCCC2)c(OC)c1 | – | -2.71%
Oc1ccc(Cl)cc1 | – | 9.11%

Structure (SMILES) | outcome | activation
CCCCC(CC)COC(=O)c1ccccc1O (stereo not given) | – | 1.22%
CC(O)CN(CCN(CC(C)O)CC(C)O)CC(C)O (stereo not given) | – | 8.65%
O=C(O)/C=C\C(=O)O | – | 7.55%
O=C(N[C@H](CO)[C@H](O)c1ccc([N+](=O)[O-])cc1)C(Cl)Cl | inactive | –
Nc1nc(Cl)nc2c1ncn2[C@H]1C[C@H](O)[C@@H](CO)O1 | – | -13%
O=C1c2c(O)cccc2Cc2cccc(O)c21 | – | 3.65%
COP(=S)(OC)Oc1ccc(SC)c(C)c1 | inactive | –
CC(=O)N1CCN(c2ccc(OC[C@H]3CO[C@](Cn4ccnc4)(c4ccc(Cl)cc4Cl)O3)cc2)CC1 | – | -14.1%
CCCCOC(=O)c1ccc(O)cc1 | inactive | –
CC(C)(C)CC(C)(C)c1ccc(O)c(-n2nc3ccccc3n2)c1 | – | -4.09%
CC(O)C(=O)O (stereo not given) | – | 5.68%
Nc1ccc(S(=O)(=O)c2ccc(N)cc2)cc1 | inactive | –
S=P(N1CC1)(N1CC1)N1CC1 | – | 1.07%
CCCCCCCCCCCCCCCCO | – | 0.111%
Nc1ccc([As](=O)(O)O)cc1 | – | 2.38%
CC(=O)NS(=O)(=O)c1ccc(N)cc1 | – | -5.9%
N[C@@H](Cc1cc(I)c(Oc2ccc(O)c(I)c2)c(I)c1)C(=O)O | – | -7.33%
Nc1ccccc1 | – | 11.5%
COC(=O)c1ccc(O)cc1 | – | -3.13%
CCCCCCCC(=O)OCC(COC(=O)CCCCCCC)OC(=O)CCCCCCC | – | -2.47%
